Binding signal data for 1 sequence are collected here from paper PMC7862700, “An all-to-all approach to the identification of sequence-specific readers for epigenetic DNA modifications on cytosine”.

Common to all, as to experiment: DAPPL (digital affinity profiling via proximity ligation, sequencing); 10 mM Tris-HCl pH 7.5, 50 mM NaCl, 1 mM DTT, 4% glycerol, room temperature, 30 min; GST-TFs on glutathione beads, 16-mer random dsDNA library, 0.1% formaldehyde crosslink after washing; high values mean tight binding
One assay addresses T1, FEV (Homo sapiens, UniProt Q99581 1-238).
T1 sequence: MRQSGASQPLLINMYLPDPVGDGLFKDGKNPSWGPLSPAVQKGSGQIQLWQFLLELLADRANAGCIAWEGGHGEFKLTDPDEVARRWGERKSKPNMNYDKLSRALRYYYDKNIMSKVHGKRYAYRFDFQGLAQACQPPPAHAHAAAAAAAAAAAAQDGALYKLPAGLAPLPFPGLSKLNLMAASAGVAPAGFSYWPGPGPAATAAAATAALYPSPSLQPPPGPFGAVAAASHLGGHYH
Conditions: protein: recombinant; tags: N-terminal GST; dsDNA, one strand shown. The method in brief: (§1)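 Beads coated with glutathione captured GST-fused human transcription factors that had been expressed in yeast, and the factors were then given DNA barcodes and pooled with a tag-only sample. The pools were incubated with 200 nmole of a random double-stranded 16-mer DNA library in Tris/NaCl/DTT/glycerol buffer for 30 min at room temperature, washed, crosslinked with 0.1% formaldehyde and proximity-ligated with BsaI/T4 ligase at 37 °C for 1 h. PCR amplification and Illumina NextSeq500 sequencing came last. Binding signal is each hexamer's read frequency for a factor divided by its frequency for the tag-only sample.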

For a further assay, the target named is ETV5 (Homo sapiens, UniProt P41161 1-510). Conditions: protein: recombinant; tags: N-terminal GST; dsDNA, one strand shown. Summed up: as §1
Chain of ETV5 (P41161 whole entry): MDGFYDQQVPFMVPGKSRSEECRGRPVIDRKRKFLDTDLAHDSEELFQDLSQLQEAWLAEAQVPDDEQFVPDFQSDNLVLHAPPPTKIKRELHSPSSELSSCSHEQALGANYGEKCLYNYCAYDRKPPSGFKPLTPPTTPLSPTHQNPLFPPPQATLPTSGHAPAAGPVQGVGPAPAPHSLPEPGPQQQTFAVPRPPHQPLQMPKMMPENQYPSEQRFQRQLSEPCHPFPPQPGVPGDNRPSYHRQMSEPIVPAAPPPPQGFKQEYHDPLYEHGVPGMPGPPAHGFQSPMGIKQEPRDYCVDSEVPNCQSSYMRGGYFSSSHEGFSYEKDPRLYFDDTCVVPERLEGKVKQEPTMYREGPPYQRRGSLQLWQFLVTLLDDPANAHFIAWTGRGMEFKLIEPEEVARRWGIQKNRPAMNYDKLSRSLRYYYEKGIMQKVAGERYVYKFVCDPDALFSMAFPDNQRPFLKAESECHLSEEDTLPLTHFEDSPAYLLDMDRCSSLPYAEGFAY
The target of the next assay is HSF1 (Homo sapiens, UniProt Q00613 1-529). The conditions noted are these: protein: recombinant; tags: N-terminal GST; chain copies: 3; dsDNA, one strand shown. Summed up: as §1
Chain of HSF1 (Q00613 whole entry): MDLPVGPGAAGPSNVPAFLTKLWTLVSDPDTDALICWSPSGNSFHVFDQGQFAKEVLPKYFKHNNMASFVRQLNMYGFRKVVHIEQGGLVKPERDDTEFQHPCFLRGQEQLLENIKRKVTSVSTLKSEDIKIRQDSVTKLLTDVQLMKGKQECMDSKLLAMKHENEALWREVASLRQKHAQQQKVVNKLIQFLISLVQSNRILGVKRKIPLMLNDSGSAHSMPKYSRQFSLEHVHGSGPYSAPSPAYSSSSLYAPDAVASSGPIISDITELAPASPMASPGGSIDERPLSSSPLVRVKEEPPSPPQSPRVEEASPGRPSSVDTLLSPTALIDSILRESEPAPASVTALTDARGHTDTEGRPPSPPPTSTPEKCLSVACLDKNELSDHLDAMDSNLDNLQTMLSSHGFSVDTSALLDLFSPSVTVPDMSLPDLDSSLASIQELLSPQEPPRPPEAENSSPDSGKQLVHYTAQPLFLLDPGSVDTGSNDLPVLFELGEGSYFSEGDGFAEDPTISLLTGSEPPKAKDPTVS
For another assay, the target named is T2, SPIC (Homo sapiens, UniProt Q8N5J4 1-248).
T2 sequence: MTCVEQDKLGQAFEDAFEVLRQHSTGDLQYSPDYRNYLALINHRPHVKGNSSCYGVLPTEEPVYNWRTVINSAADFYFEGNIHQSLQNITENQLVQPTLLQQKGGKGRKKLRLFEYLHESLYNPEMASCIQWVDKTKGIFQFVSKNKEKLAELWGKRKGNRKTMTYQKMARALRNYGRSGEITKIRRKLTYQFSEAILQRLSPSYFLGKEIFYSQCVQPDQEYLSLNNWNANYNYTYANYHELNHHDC
Conditions: protein: recombinant; tags: N-terminal GST; dsDNA, one strand shown. Summed up:
as §1

The next assay concerns the target ELF4 (Homo sapiens, UniProt Q99607 1-663). Conditions: protein: recombinant; tags: N-terminal GST; dsDNA, one strand shown. Summed up:
as §1

The target of the next assay is T3, ELK4 (Homo sapiens, UniProt P28324-2 1-405).
T3 sequence: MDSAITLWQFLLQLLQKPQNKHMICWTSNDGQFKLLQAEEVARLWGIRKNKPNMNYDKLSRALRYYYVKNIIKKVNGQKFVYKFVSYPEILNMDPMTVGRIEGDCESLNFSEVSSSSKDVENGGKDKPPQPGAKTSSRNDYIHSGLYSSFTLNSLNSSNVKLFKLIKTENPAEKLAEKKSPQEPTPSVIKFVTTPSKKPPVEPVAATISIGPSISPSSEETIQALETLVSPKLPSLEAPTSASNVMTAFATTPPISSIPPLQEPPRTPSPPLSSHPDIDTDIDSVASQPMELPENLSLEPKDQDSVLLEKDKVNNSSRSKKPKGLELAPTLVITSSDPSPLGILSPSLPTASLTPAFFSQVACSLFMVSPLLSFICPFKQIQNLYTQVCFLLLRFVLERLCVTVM
The conditions noted are these: protein: recombinant; tags: N-terminal GST; dsDNA, one strand shown. The method in brief: as §1

A further assay addresses T4, ETV2 (Homo sapiens, UniProt O00321 1-342).
T4 sequence: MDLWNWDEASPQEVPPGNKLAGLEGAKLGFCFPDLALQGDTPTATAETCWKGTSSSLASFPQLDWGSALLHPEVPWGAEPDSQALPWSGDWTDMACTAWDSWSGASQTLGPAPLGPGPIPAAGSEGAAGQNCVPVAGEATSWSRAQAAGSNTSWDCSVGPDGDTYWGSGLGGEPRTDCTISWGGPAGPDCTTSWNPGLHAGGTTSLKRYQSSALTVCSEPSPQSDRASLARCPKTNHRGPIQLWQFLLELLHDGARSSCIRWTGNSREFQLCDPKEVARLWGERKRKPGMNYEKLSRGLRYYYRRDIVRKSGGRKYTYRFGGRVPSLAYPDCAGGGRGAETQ
Conditions: protein: recombinant; tags: N-terminal GST; dsDNA, one strand shown. The method in brief:
as §1

A further assay deals with T5, ELF3 (Homo sapiens, UniProt P78545 1-371).
T5 sequence: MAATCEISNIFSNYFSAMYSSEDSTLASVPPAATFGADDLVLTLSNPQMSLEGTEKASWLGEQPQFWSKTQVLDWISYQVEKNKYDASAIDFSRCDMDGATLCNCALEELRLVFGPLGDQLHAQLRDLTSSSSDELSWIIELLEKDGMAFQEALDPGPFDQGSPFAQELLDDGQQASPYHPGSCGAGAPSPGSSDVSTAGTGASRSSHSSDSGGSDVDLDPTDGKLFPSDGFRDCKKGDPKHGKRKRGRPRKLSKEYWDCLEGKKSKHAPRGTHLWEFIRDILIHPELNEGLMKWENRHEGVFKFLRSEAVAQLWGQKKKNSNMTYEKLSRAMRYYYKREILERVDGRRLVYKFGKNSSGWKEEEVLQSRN
Conditions: protein: recombinant; tags: N-terminal GST; dsDNA, one strand shown. Summed up:
as §1

For a further assay, the target named is CRX (Homo sapiens, UniProt O43186 1-299). The conditions noted are these: protein: recombinant; tags: N-terminal GST; dsDNA, one strand shown. Summed up:
as §1

The target of a further assay is ETV1 (Homo sapiens, UniProt P50549 1-477). The conditions noted are these: protein: recombinant; tags: N-terminal GST; dsDNA, one strand shown. The method in brief: as §1
Chain of ETV1 (P50549 whole entry): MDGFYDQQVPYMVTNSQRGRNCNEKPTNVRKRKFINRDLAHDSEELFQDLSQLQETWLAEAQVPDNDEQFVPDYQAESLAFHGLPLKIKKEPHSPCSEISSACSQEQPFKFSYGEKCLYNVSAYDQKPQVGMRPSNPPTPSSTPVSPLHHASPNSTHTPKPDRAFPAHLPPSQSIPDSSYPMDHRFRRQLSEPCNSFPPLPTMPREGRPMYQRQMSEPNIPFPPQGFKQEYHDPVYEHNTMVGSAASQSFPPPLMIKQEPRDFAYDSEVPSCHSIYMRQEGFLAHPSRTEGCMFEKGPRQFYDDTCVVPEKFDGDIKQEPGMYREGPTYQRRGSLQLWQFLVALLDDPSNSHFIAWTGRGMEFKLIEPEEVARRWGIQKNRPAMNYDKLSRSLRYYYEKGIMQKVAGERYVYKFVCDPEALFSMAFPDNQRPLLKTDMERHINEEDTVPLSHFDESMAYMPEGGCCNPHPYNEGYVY
A further assay addresses T6, ERF (Homo sapiens, UniProt P50548 1-548).
T6 sequence: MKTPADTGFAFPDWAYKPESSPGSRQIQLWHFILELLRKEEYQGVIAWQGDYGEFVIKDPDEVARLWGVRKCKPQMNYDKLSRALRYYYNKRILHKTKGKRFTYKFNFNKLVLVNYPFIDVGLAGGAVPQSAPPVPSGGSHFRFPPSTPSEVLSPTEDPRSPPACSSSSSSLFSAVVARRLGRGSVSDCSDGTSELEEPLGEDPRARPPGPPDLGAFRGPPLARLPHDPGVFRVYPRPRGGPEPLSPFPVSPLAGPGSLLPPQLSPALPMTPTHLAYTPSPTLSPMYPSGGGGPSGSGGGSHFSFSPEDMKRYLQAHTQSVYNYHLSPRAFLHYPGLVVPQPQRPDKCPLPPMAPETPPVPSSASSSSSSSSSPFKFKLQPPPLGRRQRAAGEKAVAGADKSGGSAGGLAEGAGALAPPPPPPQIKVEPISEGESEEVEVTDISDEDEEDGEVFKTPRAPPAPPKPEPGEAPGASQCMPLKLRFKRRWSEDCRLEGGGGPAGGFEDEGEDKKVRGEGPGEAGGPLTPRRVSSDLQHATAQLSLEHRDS
Conditions: protein: recombinant; tags: N-terminal GST; dsDNA, one strand shown. Summed up: as §1

The target in another assay is T7, ETV3L (Homo sapiens, UniProt Q6ZN32 1-361).
T7 sequence: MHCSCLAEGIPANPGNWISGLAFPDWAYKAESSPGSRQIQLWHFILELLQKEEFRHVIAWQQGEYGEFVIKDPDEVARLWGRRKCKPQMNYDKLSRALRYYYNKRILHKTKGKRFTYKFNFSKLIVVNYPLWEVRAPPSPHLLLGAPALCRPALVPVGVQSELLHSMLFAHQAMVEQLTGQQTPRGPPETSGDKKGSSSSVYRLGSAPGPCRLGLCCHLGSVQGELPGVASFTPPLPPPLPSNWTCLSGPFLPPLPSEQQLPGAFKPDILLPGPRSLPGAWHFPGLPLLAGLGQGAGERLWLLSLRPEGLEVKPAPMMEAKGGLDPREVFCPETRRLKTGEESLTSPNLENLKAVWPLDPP
Conditions: protein: recombinant; tags: N-terminal GST; dsDNA, one strand shown. The method in brief:
as §1

A further assay has as its target T8, ETS2 (Homo sapiens, UniProt P15036 1-469).
T8 sequence: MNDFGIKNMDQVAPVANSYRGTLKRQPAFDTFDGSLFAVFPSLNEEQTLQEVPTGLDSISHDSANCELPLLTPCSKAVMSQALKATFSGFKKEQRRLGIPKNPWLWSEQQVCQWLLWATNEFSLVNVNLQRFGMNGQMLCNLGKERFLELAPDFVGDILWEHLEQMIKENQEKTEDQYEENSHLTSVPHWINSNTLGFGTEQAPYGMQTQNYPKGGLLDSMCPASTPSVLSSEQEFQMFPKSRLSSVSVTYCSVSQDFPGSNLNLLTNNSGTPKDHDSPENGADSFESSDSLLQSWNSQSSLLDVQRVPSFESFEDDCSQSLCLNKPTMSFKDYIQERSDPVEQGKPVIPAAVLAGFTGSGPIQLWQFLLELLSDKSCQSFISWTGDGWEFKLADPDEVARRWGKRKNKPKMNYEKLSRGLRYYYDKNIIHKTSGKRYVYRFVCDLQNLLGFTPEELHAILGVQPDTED
Conditions: protein: recombinant; tags: N-terminal GST; dsDNA, one strand shown. Summed up: as §1

A further assay concerns the target T9, SPDEF (Homo sapiens, UniProt O95238 1-335).
T9 sequence: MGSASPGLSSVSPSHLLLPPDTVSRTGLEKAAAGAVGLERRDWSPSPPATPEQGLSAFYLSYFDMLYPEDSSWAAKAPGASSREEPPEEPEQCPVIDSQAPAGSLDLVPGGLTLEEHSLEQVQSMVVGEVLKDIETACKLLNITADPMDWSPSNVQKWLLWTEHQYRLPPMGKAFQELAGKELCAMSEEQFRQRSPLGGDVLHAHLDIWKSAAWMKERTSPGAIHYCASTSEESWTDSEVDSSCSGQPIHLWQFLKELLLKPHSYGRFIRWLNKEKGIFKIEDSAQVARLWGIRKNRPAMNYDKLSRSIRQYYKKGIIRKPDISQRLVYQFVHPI
The conditions noted are these: protein: recombinant; tags: N-terminal GST; dsDNA, one strand shown. Summed up: as §1

The target in another assay is T10, ETV7 (Homo sapiens, UniProt Q9Y603 1-341).
T10 sequence: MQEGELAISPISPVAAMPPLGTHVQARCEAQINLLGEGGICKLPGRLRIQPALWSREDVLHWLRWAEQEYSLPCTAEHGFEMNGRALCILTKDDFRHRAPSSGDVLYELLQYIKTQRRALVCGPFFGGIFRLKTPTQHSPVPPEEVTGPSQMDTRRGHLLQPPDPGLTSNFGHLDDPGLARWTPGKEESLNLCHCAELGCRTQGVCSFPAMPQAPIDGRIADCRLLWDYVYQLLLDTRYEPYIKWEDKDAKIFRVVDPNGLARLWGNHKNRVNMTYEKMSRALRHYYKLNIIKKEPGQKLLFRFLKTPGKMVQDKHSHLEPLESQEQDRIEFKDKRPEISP
The conditions noted are these: protein: recombinant; tags: N-terminal GST; dsDNA, one strand shown. Summed up: as §1

In a further assay the target is T11, ELF5 (Homo sapiens, UniProt Q9UKW6-2 1-255).
T11 sequence: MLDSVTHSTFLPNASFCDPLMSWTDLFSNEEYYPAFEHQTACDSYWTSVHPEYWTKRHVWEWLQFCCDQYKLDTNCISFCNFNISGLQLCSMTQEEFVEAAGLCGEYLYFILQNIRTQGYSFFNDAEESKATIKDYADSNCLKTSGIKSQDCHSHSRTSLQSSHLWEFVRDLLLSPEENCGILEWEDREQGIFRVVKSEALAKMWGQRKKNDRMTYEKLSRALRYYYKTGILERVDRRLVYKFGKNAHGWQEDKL
The conditions noted are these: protein: recombinant; tags: N-terminal GST; dsDNA, one strand shown. The method in brief: as §1

The target in a further assay is T12, ETV3 (Homo sapiens, UniProt P41162-2 1-143).
T12 sequence: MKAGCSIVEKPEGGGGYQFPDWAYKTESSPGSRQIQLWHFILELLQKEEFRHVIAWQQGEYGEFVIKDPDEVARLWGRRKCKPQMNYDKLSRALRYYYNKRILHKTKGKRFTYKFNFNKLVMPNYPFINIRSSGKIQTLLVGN
The conditions noted are these: protein: recombinant; tags: N-terminal GST; dsDNA, one strand shown. The method in brief:
as §1

Another assay deals with ETV6 (Homo sapiens, UniProt P41212 1-452). The conditions noted are these: protein: recombinant; tags: N-terminal GST; dsDNA, one strand shown. Summed up:
as §1

Chain of ELF4 (Q99607 whole entry): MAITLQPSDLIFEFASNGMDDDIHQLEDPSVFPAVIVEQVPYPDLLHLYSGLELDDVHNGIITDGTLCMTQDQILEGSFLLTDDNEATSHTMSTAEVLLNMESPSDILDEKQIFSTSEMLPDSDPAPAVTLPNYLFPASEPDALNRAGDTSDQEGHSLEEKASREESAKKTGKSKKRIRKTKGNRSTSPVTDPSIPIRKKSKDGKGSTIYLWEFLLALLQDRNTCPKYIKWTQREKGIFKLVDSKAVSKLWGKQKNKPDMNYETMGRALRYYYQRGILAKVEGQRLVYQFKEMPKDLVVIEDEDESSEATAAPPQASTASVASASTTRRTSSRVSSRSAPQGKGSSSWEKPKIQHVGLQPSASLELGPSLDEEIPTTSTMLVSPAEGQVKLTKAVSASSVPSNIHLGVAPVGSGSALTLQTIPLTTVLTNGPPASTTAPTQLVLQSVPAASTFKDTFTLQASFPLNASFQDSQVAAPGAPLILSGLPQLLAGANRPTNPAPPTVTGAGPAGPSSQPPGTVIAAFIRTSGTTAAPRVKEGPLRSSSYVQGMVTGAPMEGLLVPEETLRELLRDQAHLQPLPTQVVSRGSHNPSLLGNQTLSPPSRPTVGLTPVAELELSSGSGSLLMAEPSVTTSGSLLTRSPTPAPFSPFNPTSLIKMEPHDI
Chain of ETV6 (P41212 whole entry): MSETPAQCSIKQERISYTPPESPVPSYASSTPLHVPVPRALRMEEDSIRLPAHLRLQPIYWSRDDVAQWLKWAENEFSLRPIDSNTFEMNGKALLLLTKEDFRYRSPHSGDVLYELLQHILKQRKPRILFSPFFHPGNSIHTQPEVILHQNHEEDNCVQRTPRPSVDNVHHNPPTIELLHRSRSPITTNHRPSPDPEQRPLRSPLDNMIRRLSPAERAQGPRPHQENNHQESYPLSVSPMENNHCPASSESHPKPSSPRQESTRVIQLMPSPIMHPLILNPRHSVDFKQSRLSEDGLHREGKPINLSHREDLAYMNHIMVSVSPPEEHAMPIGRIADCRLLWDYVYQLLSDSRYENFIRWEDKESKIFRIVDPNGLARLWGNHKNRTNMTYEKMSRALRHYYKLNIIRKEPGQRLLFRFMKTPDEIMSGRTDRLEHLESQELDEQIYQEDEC
Chain of CRX (O43186 whole entry): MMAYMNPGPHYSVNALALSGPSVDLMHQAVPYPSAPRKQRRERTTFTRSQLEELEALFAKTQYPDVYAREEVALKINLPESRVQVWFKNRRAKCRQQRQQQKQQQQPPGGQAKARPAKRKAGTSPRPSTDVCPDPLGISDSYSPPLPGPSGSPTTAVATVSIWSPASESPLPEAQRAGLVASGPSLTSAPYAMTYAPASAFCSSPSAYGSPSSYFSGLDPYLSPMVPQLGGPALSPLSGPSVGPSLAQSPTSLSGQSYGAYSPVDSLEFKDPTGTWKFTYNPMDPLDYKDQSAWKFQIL

As to CATTCT, the binding signal with FEV was 1.29 fold enrichment (6-mer frequency, TF over GST control); in the assay with ETV5, 1.28 fold enrichment (6-mer frequency, TF over GST control); with HSF1, 2.56 fold enrichment (6-mer frequency, TF over GST control); with SPIC it was 1.31 fold enrichment (6-mer frequency, TF over GST control); with ELF4, 1.37 fold enrichment (6-mer frequency, TF over GST control); with ELK4, 1.36 fold enrichment (6-mer frequency, TF over GST control). Further, the binding signal with ETV2 is 1.36 fold enrichment (6-mer frequency, TF over GST control); with ELF3, 1.22 fold enrichment (6-mer frequency, TF over GST control); with CRX, 1.63 fold enrichment (6-mer frequency, TF over GST control); with ETV1 it was 1.31 fold enrichment (6-mer frequency, TF over GST control); in the assay with ERF it was 1.43 fold enrichment (6-mer frequency, TF over GST control); with ETV3L, 1.31 fold enrichment (6-mer frequency, TF over GST control). Further, the binding signal in the assay with ETS2 is 1.23 fold enrichment (6-mer frequency, TF over GST control); with SPDEF, 1.24 fold enrichment (6-mer frequency, TF over GST control); with ETV7, 1.35 fold enrichment (6-mer frequency, TF over GST control); in the assay with ELF5, 1.27 fold enrichment (6-mer frequency, TF over GST control); with ETV3 it was 1.21 fold enrichment (6-mer frequency, TF over GST control); with ETV6, 1.34 fold enrichment (6-mer frequency, TF over GST control).
